Reference: the antibiotic and cytotoxicity screens of Wong et al. (2023)
About 1,500 (3.8%) of roughly 39,000 compounds were called active. This excerpt belongs to a sample that is enriched for actives.

These compounds were tested on HSkMC (human skeletal muscle cells) (assay: cytotoxicity call (relative viability < 0.9)). Conditions: 10 µM.

| SMILES | cytotoxicity call |
| --- | --- |
| C[C@@H]1CN([C@H](C)CO)C(=O)c2cccc(NC(=O)Nc3cccc4ccccc34)c2O[C@@H]1CN(C)S(=O)(=O)c1ccc(Cl)cc1 | active |
| C[C@@H]1CN([C@H](C)CO)C(=O)Cc2cc(NC(=O)Cc3ccccc3)ccc2O[C@H]1CN(C)Cc1ccc(Cl)c(Cl)c1 | inactive |
| C[C@@H]1CN([C@@H](C)CO)C(=O)c2cccc(NC(=O)CCCCCC(=O)Nc3ccccc3N)c2O[C@H]1CN(C)Cc1ccc(-c2ccccc2)cc1 | inactive |
| C[C@H](CO)N1C[C@H](C)[C@H](CN(C)Cc2ccc3c(c2)OCO3)Oc2ccc(NC(=O)Nc3ccc(C(F)(F)F)cc3)cc2C1=O | active |
| C[C@@H]1CN([C@@H](C)CO)C(=O)c2cc(NC(=O)Nc3cccc4ccccc34)ccc2O[C@@H](C)CCCCO[C@@H]1CN(C)C(=O)C1CCCCC1 | active |
| C[C@H](CO)N1C[C@H](C)[C@@H](CN(C)Cc2ccc(Oc3ccccc3)cc2)Oc2c(NC(=O)Nc3ccc(C(F)(F)F)cc3)cccc2C1=O | active |
| Cc1ccc(S(=O)(=O)Nc2ccc3c(c2)C(=O)N([C@@H](C)CO)C[C@H](C)[C@H](CN(C)Cc2ccc(C(F)(F)F)cc2)OCCCC[C@@H](C)O3)cc1 | inactive |
| C[C@H](CO)N1C[C@H](C)[C@@H](CN(C)C(=O)Nc2ccccc2)Oc2ccc(NS(C)(=O)=O)cc2C1=O | inactive |
| COc1ccc(S(=O)(=O)Nc2ccc3c(c2)C(=O)N([C@@H](C)CO)C[C@H](C)[C@@H](CN(C)C(=O)c2ccccc2)OCCCC[C@H](C)O3)cc1 | inactive |
| CNc1ncnc2c1ncn2[C@@H]1O[C@H](CO)[C@@H](O)[C@H]1O | inactive |
| C[C@H](CO)N1C[C@H](C)[C@@H](CN(C)Cc2ccccc2)Oc2ccc(NC(=O)Nc3ccc(C(F)(F)F)cc3)cc2C1=O | active |
| C[C@H](CO)N1C[C@H](C)[C@H](CN(C)Cc2ccc(-c3ccccc3)cc2)Oc2ccc(NC(=O)Nc3ccc(C(F)(F)F)cc3)cc2C1=O | active |
| COc1ccc(NC(=O)Nc2ccc3c(c2)C(=O)N([C@@H](C)CO)C[C@H](C)[C@H](CN(C)Cc2ccc(C(F)(F)F)cc2)OCCCC[C@H](C)O3)cc1 | inactive |
| C[C@@H]1CCCCO[C@H](CN(C)Cc2ccc(C(=O)O)cc2)[C@H](C)CN([C@H](C)CO)C(=O)c2cc(NC(=O)Nc3ccc(C(F)(F)F)cc3)ccc2O1 | inactive |
| C[C@H](CO)N1C[C@H](C)[C@H](CN(C)C(=O)Nc2ccc3c(c2)OCO3)OCCCC[C@H](C)Oc2ccc(NC(=O)CCCCCC(=O)Nc3ccccc3N)cc2C1=O | inactive |
| CN(C)CCc1cc(Br)c(OCCCNC(=O)/C=C/c2cc(Br)c(OCCN3CCCCC3)c(Br)c2)c(Br)c1 | inactive |

| SMILES | cytotoxicity call |
| --- | --- |
| C[C@@H]1COCC(=O)N1 | inactive |
| CC(C)NC(=O)Nc1ccc2c(c1)CC(=O)N([C@H](C)CO)C[C@@H](C)[C@H](CN(C)S(=O)(=O)c1ccc(Cl)cc1)O2 | inactive |
| CNC[C@@H]1OCCCC[C@H](C)Oc2ccc(NS(=O)(=O)c3cn(C)cn3)cc2C(=O)N([C@@H](C)CO)C[C@H]1C | inactive |
| CCN1CCC[C@@H]1CN1CNC(=S)NC1 | inactive |
| C[C@H](CO)N1C[C@H](C)[C@@H](CN(C)Cc2ccc3c(c2)OCO3)OCCCC[C@H](C)Oc2ccc(NC(=O)Nc3cccc4ccccc34)cc2C1=O | active |
| CO[C@@H]1CN(C)C(=O)c2ccc(NC(=O)Nc3cccc(F)c3)cc2OC[C@@H](C)N(C(=O)Nc2c(C)noc2C)C[C@@H]1C | inactive |
| C[C@@H]1CN([C@H](C)CO)C(=O)c2cc(NC(=O)CCN3CCOCC3)ccc2O[C@H]1CN(C)Cc1ccncc1 | inactive |
| O=C(C[C@H]1C[C@@H]2c3cc(NC(=O)c4cccnc4)ccc3O[C@@H]2[C@H](CO)O1)NCc1cc(F)ccc1F | inactive |
| Cn1cc(S(=O)(=O)N2CCN(c3ccc(F)cc3)CC2)c(=O)n(C)c1=O | inactive |
| C[C@H](CO)N1C[C@H](C)[C@H](CN(C)C(=O)Nc2ccc3c(c2)OCO3)Oc2c(NC(=O)Nc3ccc(C(F)(F)F)cc3)cccc2C1=O | inactive |
| Cc1ccc(S(=O)(=O)Nc2ccc3c(c2)C(=O)N([C@H](C)CO)C[C@H](C)[C@H](CN(C)S(=O)(=O)c2ccc(F)cc2)OCCCC[C@H](C)O3)cc1 | inactive |
| N[C@H]1CCN(c2ccc(C(F)(F)F)cn2)C1 | inactive |
| Cc1ccc(S(=O)(=O)N[C@H]2C=C[C@H](CC(=O)NCCN3CCCCC3)O[C@@H]2CO)cc1 | inactive |
| CC(C)NC(=O)Nc1ccc2c(c1)C(=O)N(C)[C@H]1CC[C@@H](CC(=O)NCc3ccc(F)cc3)O[C@@H]1CO2 | inactive |
| Cc1ccc(S(=O)(=O)N(C)C[C@H]2Oc3ncc(Br)cc3C(=O)N([C@H](C)CO)C[C@H]2C)cc1 | inactive |
| C[C@@H]1CCCCO[C@H](CN(C)C(=O)Nc2ccc(C(F)(F)F)cc2)[C@@H](C)CN([C@@H](C)CO)C(=O)c2cc(NS(=O)(=O)c3ccc(Cl)cc3)ccc2O1 | active |
